Hits are enriched below; roughly 4.1% of the tested compounds scored in any of these assays.
MEKK2wt PB1 HTS: raises or lowers MEK5 binding to wildtype human MEKK2 PB1 domain; hit rate 1.1% among 290,000; bead flow cytometry, Alexa488-MEK5 binding to MEKK2 WT; actives lie on both sides; binding response (% of control), % at 10 µM; Q9Y2U5; in the data active = binding response below about 67% or above about 130%
CHT PAM: allosterically activates the human high affinity choline transporter. Q9GZV3. CHT-expressing cells, membrane potential dye, choline EC20; hits give high values; LV-AA mutant CHT in HEK293 cells. B-score at 10 µM. hit rate 0.49% among 310,000. AID 488977;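 active = initial fluorescence not abnormally high and integrated response B-score, plate-corrected, over 3 SD above library mean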
CHT inh: human CHT choline transport inhibition | Q9GZV3 | CHT-expressing cells, membrane potential dye, choline response; hits give low values | B-score at 10 µM | hit rate 0.86% among 310,000 | AID 488975;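 active = B-score over 3 SD under the library average, and starting fluorescence ratio not unusually high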;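 also: choline stimulus applied at its EC90 after an EC20 pre-addition; B-score computed on integrated fluorescence ratio after choline addition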
MEKK2mut PB1 HTS: signal of MEK5 binding to mutant human MEKK2 PB1 domain; AID 1530; hit rate 0.35% among 290,000; percent response, % at 10 µM; bead flow cytometry, Alexa488-MEK5 binding to MEKK2 mutant; in the data active = percent response above about 24%, passing the limit was not always enough
MEKK3 PB1 HTS: raises or lowers MEK5 binding to the human MEKK3 PB1 domain; Q99759; hit rate 1.4% among 290,000; bead-based flow cytometry, Alexa488-MEK5 binding to MEKK3; actives lie on both sides; 0 = blocked by unlabeled MEK5, 100 = vehicle; binding response (% of control), % at 10 µM; AID 1529;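 active = binding response more than 3 SD above or below the average of its plate-row segment, actives on both sides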;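 also: Alexa488 bead fluorescence after subtracting the streptavidin-only scavenger bead signal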
Mot1-301 SUMO: blocks SUMOylation pathway, rescuing yeast Mot1-301 growth; S. cerevisiae Mot1-301 growth rescue, ATP luminescence, 38.5C; percent above DMSO median, 100 means doubled; growth rescue, % at 18.8 µM; hit rate 1% among 320,000; AID 2716;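 active = every valid replicate shows activation above 250% relative to neutral control wells; inactive = the rest, any valid replicate at or below 250%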;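 also: OY570 slx delta 5 strain wells were the positive control but not used for scaling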
* = called active by the depositor; i = inactive; . = no result shown; [ ] = another dose, or the depositor's remark.

SMILES | MEKK2wt PB1 HTS | CHT PAM | CHT inh | MEKK2mut PB1 HTS | MEKK3 PB1 HTS | Mot1-301 SUMO
O=C(c1ccc(Cl)cc1)c1c[nH]c(C(=O)NNc2ccccc2)c1 | 97 | i | i | -4 | 97 | 337*
COc1ccc(N=C2O/C(=C/c3sc(=S)n(CC4CCCO4)c3O)N=C2C#N)cc1 (centres undefined) | 33* | i | i | 6 | 98 | 35
CCn1cc(CNCc2cn(-c3ccccc3C)nc2-c2ccc(OC)c(F)c2)cn1 | 103 | i | i | -5 | 98 | 11
COc1cc(CN2CCN(c3cccc(C)c3C)CC2)cc([N+](=O)[O-])c1O | 212* | i | i | 242* | 91 | -9
CC(C)(C)[C@H]1COC(=O)[C@H](NC(=O)OCC2c3ccccc3-c3ccccc32)C/C=C\C[C@@H](CC(=O)N[C@H](CO)Cc2ccccc2)C(=O)N1 | . | . | . | . | . | 6
Cc1cccc(NCc2ccc(N(C)C)cc2)n1 | 106 | i | i | 8 | 99 | -7
O=C(NCc1ccco1)c1ccc(N2CCCCC2)c([N+](=O)[O-])c1 | 101 | i | i | -1 | 105 | 812*
C[C@H](NC(=O)c1nc[nH]c1C(=O)N1CCN(C(=O)OC(C)(C)C)CC1)C(=O)OC(C)(C)C | . | i | i | . | . | 5
COc1ccc(Cl)cc1NC(=S)NCCc1ccc(S(N)(=O)=O)cc1 | 104 | i | i | 7 | 105 | 6
Cc1[nH]nc(N)c1-c1ccc(Cl)cc1 | 87 | i | i | -10 | 80 | 287*
O=P(Cc1nnco1)(c1ccccc1)c1ccccc1 | 105 | i | i | 3 | 103 | 340*
COc1cccc(Oc2ccc(S(=O)(=O)N3CCOCC3)cc2[N+](=O)[O-])c1 | . | . | . | . | . | -9
Cc1cc2cc(CNC(=O)c3ccc4c(c3)OCO4)ccc2[nH]1 | -9.0* | i | i | -5 | 84 | 23
CCCCSc1nc2sc3c(c2c(=O)n1-c1ccc(OC)cc1)CCN(C)C3 | 116 | . | . | 1 | 98 | .
COc1ccc(N=c2scc(-c3ccc(S(=O)(=O)N4CCOCC4)cc3)n2CCCO)cc1 | 3.0*[inhibitor] | . | . | -36 | 2.0*[inhibitor] | .
COc1ccc(/C=C2/N=C(c3cccs3)OC2=O)cc1OC(C)C | 89 | i | i | -4 | 103 | 892*
CN(C)CC#CCCCCCCC#CCN(C)C | 108 | i | i | 5 | 103 | 996*
O=C(/C=C/c1ccccc1Cl)c1cccnc1 | 106 | i | i | 13 | 99 | 275*
Cc1cccc(N2CCN(c3ccc4cc(S(=O)(=O)N5CCCCC5)ccc4n3)CC2)c1C | 95 | i | i | -2 | 99 | -6
Cc1ccc(S(=O)(=O)N2CCOCC2)cc1NC(=O)c1ccc(F)cc1F | . | . | . | . | . | -3
COc1ccccc1C(C[N+](=O)[O-])c1c(N)n(C)c(=O)n(C)c1=O (centres undefined) | 114 | i | i | 24 | 124 | 594*
Cn1ccnc1SCC(=O)Nc1cc(C(F)(F)F)ccc1N1CCOCC1 | 105 | i | i | 5 | 104 | -17
COc1ccccc1N1CCN(C(=O)C(C)CS(=O)(=O)c2ccc3c(c2)NC(=O)CS3)CC1 (centres undefined) | 98 | i | i | -6 | 95 | -2
C(=N\Nc1nc2ccccc2[nH]1)/c1c[nH]c2ccccc12 | 155* | i | i | 11 | 105 | 1
O=C(NNC(=O)c1cccnc1SCc1cccc([N+](=O)[O-])c1)c1ccc(F)cc1 | 104 | i | i | -1 | 107 | -10
FC(F)(F)c1ccccc1-n1ccnc1 | . | i | i | . | . | 12
